This is part of a sample that, as a whole, favours compounds with a hit. Of some 83,000 tested, about 20% had one in any assay.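 Assay: single dose, 48 h. Readout: percent growth (0 = no net growth; negative = cell death). Active: <10.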 Values without a mark were called inactive. Activity calls are given as the source filed them.
What was measured:
Assay in all cases: NCI-60 one-dose screen, 48 h (100 = growth as untreated, 0 = no growth, -100 = all killed)
Settings in all cases: 10 µM unless noted
[1] = system: SK-MEL-2 melanoma
[2] = system: EKVX NSCLC
[3] = system: SN12C renal
[4] = system: UO-31 renal
[5] = system: TK-10 renal
[6] = system: ACHN renal
[7] = system: CAKI-1 renal
[8] = system: A498 renal
[9] = system: CCRF-CEM leukemia
[10] = system: MOLT-4 leukemia
[11] = system: SR leukemia
[12] = system: RPMI-8226 leukemia
[13] = system: OVCAR-5 ovarian
[14] = system: OVCAR-4 ovarian
[15] = system: SK-OV-3 ovarian
[16] = system: IGROV1 ovarian
[17] = system: OVCAR-3 ovarian
[18] = system: HS 578T breast
[19] = system: NCI/ADR-RES ovarian
[20] = system: OVCAR-8 ovarian

Row | SMILES | growth [1] | growth [2] | growth [3] | growth [4] [%] | growth [5] | growth [6] [%] | growth [7] | growth [8] | growth [9] | growth [10] | growth [11] | growth [12] | growth [13] | growth [14] | growth [15] | growth [16] | growth [17] | growth [18] | growth [19] | growth [20] [%]
1 | CC(=O)N1N=C(c2ccc(Nc3nc(Nc4ccc(F)cc4)nc(Nc4ccc(Cl)cc4)n3)cc2)CC1c1ccc(Cl)cc1 (stereo not given) | 109% | 87.3% | 107% | 56.8 | 110% | 83.1 | 83% | 88.9% | 110% | 98.2% | 102% | 82.7% | 95.1% | 94.2% | 97.2% | 66.1% | 123% | 95.8% | – | –
2 | CCCCNC(=O)Oc1ccc(/C(=C(\C)c2ccc(Cl)cc2)c2ccc(OCCN(CC)CC)cc2)cc1 | 117% | 75% | 75.4% | 47.8 | 88.6% | 93.7 | 81.4% | 71% | 64.4% | 58.4% | 3.33% (active) | 63.9% | 73.4% | 69.6% | 75.3% | 81.6% | 69.1% | 74.4% | 81.4% | –
3 | CCCCCCNC(=O)Oc1ccc(/C(=C(\C)c2ccc(Cl)cc2)c2ccc(OCCCN(C)C)cc2)cc1 | 92.1% | 83% | 90% | 55.4 | 75.8% | 94.3 | 96.2% | 85.7% | 70.7% | 37.3% | -13% (active) | 79% | 75.1% | 76% | 94.4% | 67% | 87.8% | 74.5% | 83.2% | –
4 | CCOC(=O)c1c(C)nc2c(c1N)CC(=O)N2Cc1ccc(F)cc1 | 92.6% | 94.9% | 93.2% | 88.6 | 97.3% | 95.7 | 92.9% | 64.1% | 85.3% | 85% | 99.5% | 80.1% | 103% | 94.7% | 95% | 104% | 99.5% | 91.5% | 99% | –
5 | COc1cc(C(=O)c2cnc(-c3c[nH]c4cccc(C)c34)[nH]2)cc(OC)c1OC | 35% | 29.7% | 28.1% | 17 | 43.8% | 26.4 | 6.61% (active) | -12% (active) | 6.39% (active) | 8.85% (active) | 4.87% (active) | 10% | 46.5% | 34.5% | 41.1% | 22.1% | -49% (active) | 21.2% | 3.24% (active) | –
6 | CCOC(=O)c1c2c(n(-c3ccc(C#N)cc3)c1-c1ccccc1)C=CCC2 | 79.6% | 93.2% | 101% | 81.8 | 96.5% | 86.8 | 76.4% | 96.7% | 95.8% | 81.2% | 92.1% | 85.8% | 96.7% | 77.2% | 89.6% | 77.9% | 105% | 99.3% | 94% | –
7 | c1ccc2cc(C[n+]3ccn(CCCCCCCCCCCCn4cc[n+](Cc5ccc6ccccc6c5)c4)c3)ccc2c1 | -69.9% (active) | -62.6% (active) | -76.4% (active) | 24.2 | -48.2% (active) | 10.5 | 41.9% | -32.6% (active) | -68.3% (active) | -69.7% (active) | -50% (active) | -70.7% (active) | -25.3% (active) | -60.1% (active) | -47.9% (active) | -73.8% (active) | -88.7% (active) | -59.2% (active) | 61.7% | –
8 | c1ccc2cc(C[n+]3ccn(CCCCCCn4cc[n+](Cc5ccc6ccccc6c5)c4)c3)ccc2c1 | 36% | 37.3% | 34.9% | 97.2 | 83.1% | 72.5 | 95.4% | 10% | 84.2% | 74.9% | 69% | 65.5% | 60.4% | 40.8% | 55.6% | 58.1% | 62.4% | 68.5% | 100% | –
9 | NS(=O)(=O)c1ccc(N=Nc2ccc(-c3nn4cc(-c5ccccc5)nc4s3)cc2)cc1 | 99.4% | 96.7% | 108% | 89.4 | 88.5% | 99.8 | 85.9% | 97.5% | 111% | 105% | 90.6% | 105% | 103% | 99.7% | 88.8% | 117% | 102% | 94.2% | 107% | –
10 | CCCCCCNC(=O)Oc1ccc(/C(=C(\C)c2ccc(Cl)cc2)c2ccc(OCCN(CC)CC)cc2)cc1 | 95.6% | 73.6% | 76.2% | 41.8 | 85% | 85.6 | 89.9% | 93.7% | 54.6% | 35.3% | -10.8% (active) | 51.6% | 72.1% | 60.5% | 83.1% | 55.2% | 67.6% | 67.5% | 72.7% | –
11 | [O-][n+]1c2ccccc2[n+]([O-])c2c3ccccc3[nH]c21 | 61.9% | 30.8% | 81.3% | 70 | 41% | 87.5 | 48.1% | -38.5% (active) | 82.3% | 98.8% | 95.6% | 57.9% | 21% | 34.4% | 42.8% | 13.8% | -20.6% (active) | 96.3% | 65.4% | –
12 | Cc1cc2[nH]c(=O)c3c4ncccc4cn3c2cc1C | 93.8% | 60.9% | 39.3% | 37.1 | 18.1% | 32.2 | -24.7% (active) | 105% | 21.7% | 19.4% | -1.41% (active) | 2.89% (active) | – | – | 87.4% | 24.5% | -21.7% (active) | – | 34.3% | 39.6
13 | COc1ccc(-c2nc3sc(-c4ccccc4)cn3n2)cc1 | 59.1% | 62.7% | 62.6% | 61.7 | 106% | 67.5 | 60% | 43.7% | 64.2% | 50.7% | 41.2% | 78.6% | 108% | 62.2% | 67.8% | 47.8% | 58.2% | 59.9% | – | –
14 | CC(C)n1cnc2c(Nc3cccc(Cl)c3)nc(N[C@H]3CCCC[C@@H]3N)nc21 | 78.3% | 54.1% | 50.6% | 31.7 | 67.4% | 29.9 | 49.5% | 94.9% | 66.6% | 7.51% (active) | 13.9% | 19.8% | 50.4% | 55.4% | 80.6% | 29.4% | 61.2% | 66.7% | 61.4% | –
15 | COc1ccc(-c2nc(NN)c3c(C)nn(-c4ccc(F)cc4)c3n2)cc1 | 24.1% | 59.4% | 44.5% | 51.2 | 77.3% | 40.2 | 36.9% | 20.8% | 23.4% | 37.5% | 28.3% | 54.8% | 95.6% | 62.7% | 29.4% | 51.2% | 12% | 25% | 34.7% | –
16 | c1cc(NCCc2ccncc2)nc(-n2cnc3ccccc32)c1 | 86.8% | 102% | 90.4% | 74.9 | 86.9% | 65.4 | 81.2% | 69.3% | 99.8% | 86.4% | 58.2% | 68.5% | 98% | 96.7% | 97.2% | 73.1% | 96.2% | 98.2% | 90.7% | –
